# Compounds with a hit are over-represented: about 5.6% of the library has one in this group of screens.
# PKM2 act: activators of human pyruvate kinase M2; P14618; Potency, µM (doses to about 57.5 µM), for the others: at the highest dose activation, usual class: activators; 0.34% of 260,000 active; purified PKM2, Kinase-Glo ATP luminescence, activation; response scale: 0% is enzyme alone, no compound; further: potency means the concentration at half of the fitted maximal effect; nearly all actives have a fitted effect of over 55% in size
# Target sequence (P14618 whole entry, looked up): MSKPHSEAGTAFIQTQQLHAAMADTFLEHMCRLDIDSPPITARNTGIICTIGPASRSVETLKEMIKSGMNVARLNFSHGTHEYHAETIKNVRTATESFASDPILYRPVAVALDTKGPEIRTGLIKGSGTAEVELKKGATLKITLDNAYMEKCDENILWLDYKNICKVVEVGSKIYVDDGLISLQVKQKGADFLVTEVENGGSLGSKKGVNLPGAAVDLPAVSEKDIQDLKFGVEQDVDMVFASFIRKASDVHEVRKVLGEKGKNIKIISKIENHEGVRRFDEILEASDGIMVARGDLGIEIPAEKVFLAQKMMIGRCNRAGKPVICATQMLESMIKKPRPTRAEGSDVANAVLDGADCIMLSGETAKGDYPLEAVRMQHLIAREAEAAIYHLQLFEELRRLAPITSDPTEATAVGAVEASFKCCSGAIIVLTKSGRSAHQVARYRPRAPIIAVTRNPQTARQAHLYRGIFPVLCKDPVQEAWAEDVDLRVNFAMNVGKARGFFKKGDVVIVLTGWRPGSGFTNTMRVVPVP
#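 ATP formation by purified human PK-M2, quantified via coupled luciferase luminescence after 1 h at room temperature with 0.1 mM ADP and 0.5 mM PEP final.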
# RORgamma inh: inhibitors of mouse ROR gamma transcriptional activity. Drosophila S2 Gal4-RORgamma UAS-luciferase reporter, 20 h. Potency, µM (doses to about 53.6 µM), inactives show at the top dose activity change, negative = inhibition, actives largely listed as inhibitors. AID 2551. P51450. 5.4% of 310,000 active; further: potency means the concentration at half of the fitted maximal effect; nearly all actives have a fitted effect of over 60% in size
#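 ROR gamma transcriptional activity was tracked as Gal4-UAS luciferase output in stably transfected Drosophila Schneider cells, with compound added 1 hr before 700 uM copper sulfate induction and a 20 hr ambient-temperature incubation.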
# CtBP-E1A blk: blocks the CtBP interaction with E1A; AlphaScreen GST-E1A/His-CtBP binding, 1536-well; hits give low values; activity change, % (concentration not given with the values); 0.49% of 340,000 active; AID 651724; in the data active means activity change below about -65%; inconclusive means mostly about -30% to -63%
#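 Protein mix (5X: 125 nM each GST-E1A, His-CtBP) was incubated with pinned compound 2 h at 37 deg C in dark, in 50 mM Tris pH 8.0 buffer with 300 mM NaCl. Glutathione donor and nickel acceptor beads followed; AlphaScreen signal read after 1 h.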
# Six1-Eya2 blk: inhibitors of human Six1/Eya2 interaction; Q15475+O00167; AlphaScreen GST-Six1/His-Eya2 binding, biochemical; hits give low values; activity change, % (concentration not given with the values); 0.56% of 360,000 active; in the data active means activity change below about -65%; inconclusive means mostly about -30% to -63%
#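 AlphaScreen with GST-Six1 and His-Eya2 (5X mix: 250 nM and 500 nM), glutathione donor and nickel acceptor beads; buffer 50 mM Tris pH 8.0, 300 mM NaCl, 1 mM TCEP; 1 h at 37 C in the dark.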
# VP16 counter: inhibits Gal4-VP16 luciferase reporter, ROR gamma counter-screen; Drosophila S2 Gal4-VP16 UAS-luciferase, luminescence, 20 h; Potency, µM (doses to about 53.6 µM), without a hit: at the highest dose activity, negative = inhibition, actives largely listed as inhibitors; 3.5% of 310,000 active;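 further: Gal4-VP16 expression switched on by copper sulfate through the metallothionein promoter; potency means the concentration at half of the fitted maximal effect; nearly all actives have a fitted effect of over 50% in size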
# The depositor's hits bear a star; ? = inconclusive; . = not tested or not shown; [ ] = dose if it differs, or a comment. Unless noted, the call rests on the fitted dose curve; in most records, active means well fitted curve in the direction sought with a large enough effect; inconclusive means small, poorly fitted or top-dose-only effect, or another doubt; inactive means no such curve, though single readings can be large; an effect the other way counts as inactive or inconclusive. On the % scale 0 is the no-effect control and ±100 the full control effect.
SMILES,PKM2 act,RORgamma inh,CtBP-E1A blk,Six1-Eya2 blk,VP16 counter
CCCCCC(=O)N1C[C@H](O)[C@@H](n2cc(COC(=O)c3ccccc3)nn2)C[C@@H]1c1ccc(Cl)cc1,.,.,1.9,-1.4,.
COC(=O)CC1(CC(N)=O)SCCS1,.,.,-12.3,7.5,.
Clc1ccc(/C=N/Nc2ncnc3ccccc23)cc1Cl,-2.2%,1.41µM*,6.2,4.6,3.55µM*
NC(CO)c1csc(Nc2ccc(C(F)(F)F)cn2)n1 (stereo not drawn),.,.,-73.8*,?,.
O=C(NCCCNC(=O)c1cnccn1)c1ccc(Cl)cc1,3.2%,-4.4%,-8.8,1.2,14.8%
COCCN(C(=S)Nc1ccc(C)cc1C)C(C)c1cccs1 (stereo not drawn),4.5%,?,.,6.7,?
C=CCNC(=S)NNC(=O)C(CCC(C)C)CC(C)(C)O (stereo not drawn),-4.3%,14.1µM*,4.4,-1.1,?
CCn1c2ccc(C)cc2c2nnc(NN)nc21,3.9%,1.58µM*,15.3,-28.6,-7.3%
CC(=O)OC1C(N2CCCCC2)c2c(ccc(/C=C/C(=O)N3CCCCC3)c2O)OC1(C)C (stereo not drawn),1.9%,?,1.6,8.2,1.26µM*
COc1ccc(CN2CSC(=S)N(Cc3ccccc3)C2)cc1,.,?,.,10.2,10µM*
COc1ccc(/C=N/NC2=NS(=O)(=O)c3ccccc32)cc1OC,.,-38.9%,-13.4,-9.8,-6.4%
COc1ccc(C(=O)Nc2nnc(SCC(=O)NCc3ccco3)s2)c(OC)c1,22.5%,11.2µM*,-8.1,-6.8,10µM*
CC(/C=N/NC(=O)CSc1nc2ccccc2n1C)=C\c1ccco1,5.01µM*,11.9%,-12.8,-22.4,20.3%
COCCN(C(=S)Nc1cccc(OC)c1)C(C)c1cccs1 (stereo not drawn),-4.3%,?,-1.4,3.9,?
Cc1ccc2cccc(NC(=O)c3ccc(Br)o3)c2n1,1.6%,-14.1%,-12.1,-3.0,-4.1%
CN(C)c1ccc(C(=O)NNC(=O)c2ccc(Cl)cc2)cc1,-0.5%,-1.7%,1.2,2.4,-10.8%
CCc1ccc(/C=C2\CN(CC)Cc3c2nc2ccccc2c3C(=O)O)cc1,12.6µM*,33.5%,0.0,2.4,-25.6%
CCN(CC)S(=O)(=O)c1cccc(C(=O)N/N=C/c2cc(OC)c(O)c(OC)c2)c1,-3.7%,4.6%,-23.6,?,-3.4%
O=C1COc2ccc(S(=O)(=O)Nc3cccc(Cl)c3)cc2N1,.,30.3%,1.3,4.4,8.7%
O=C(Cn1cccc1C(=O)c1ccccc1)NCc1cccc(Cl)c1,-1.4%,10.1%,.,-5.9,-15.5%
O=C(CSc1nc(-c2ccco2)cc(C(F)(F)F)n1)Nc1ccc(C(=O)N2CCCCC2)cc1,-13.0%,?,-1.8,-8.6,4.47µM*
Cc1cc(C(=O)COC(=O)c2ccc[nH]c2=O)c(C)n1CCc1ccc(F)cc1,-1.9%,-12.0%,2.4,4.5,-6.5%
CCCCOc1ccc2c(c1)C(=O)c1cc(O)ccc1-2,-1.9%,8.91µM*,6.8,-24.7,?
Cn1nc(C(=O)Nc2ccc3c(c2)OCO3)c2ccccc2c1=O,-12.8%,1.9%,-85.9*,?,25.8%
COc1ccc(OC)c(C2=Nn3c(nnc3-c3ccccc3C)SC2)c1,.,-3.8%,.,.,-6.8%
SMILES,PKM2 act,RORgamma inh,CtBP-E1A blk,Six1-Eya2 blk,VP16 counter
CC(=O)Nc1nc(-c2cc([N+](=O)[O-])cs2)cs1,-2.4%,-26.5%,.,4.1,2.4%
CC1(C)CC(=O)C(N=Nc2ccc(Br)cc2)=C(O)C1,-5.2%,36.0%,0.1,-4.7,2.3%
CN(C)c1ccc2c(c1[N+](=O)[O-])Cc1ccccc1-2,.,.,9.1,?,.
COc1ccc(-c2nc(-c3cccs3)c(-c3cccs3)[nH]2)cc1OC,-1.0%,?,-73.0*,?,-2.5%
Cc1ccc(C)c(-n2c(-c3csc(C)c3C)n[nH]c2=S)c1,-0.5%,?,-1.1,-15.7,5.01µM*
COCCn1c(C)cc(C(=O)COC(=O)c2ccc[nH]c2=O)c1C,0.8%,4.47µM*,5.3,7.6,3.55µM*

# High-throughput results from PubChem BioAssay.
